Measured values reported in PubChem BioAssay (NCI).
Compounds without any hit were thinned out: in the full panel of roughly 83,000, 20% have a hit.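 For each line, cells grew in 96-well plates with the test compound present at a single concentration for 48 hours.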 Values without a mark were called inactive. Activity calls are given as the source filed them. How the source made its calls: active means growth percent below 10; inactive means the rest.

Experiments:
Assay in all cases: NCI-60 one-dose screen, 48 h (100 = growth as untreated, 0 = no growth, -100 = all killed)
Details in all cases: 10 µM
T-47D breast = test system: T-47D breast
BT-549 breast = test system: BT-549 breast
MDA-MB-435 melanoma = test system: MDA-MB-435 melanoma
SW-620 colon = test system: SW-620 colon
MCF7 breast = test system: MCF7 breast
HCT-116 colon = test system: HCT-116 colon
HCC-2998 colon = test system: HCC-2998 colon
KM12 colon = test system: KM12 colon

Compound	growth (T-47D breast)	growth (BT-549 breast)	growth (MDA-MB-435 melanoma)	growth (SW-620 colon)	growth (MCF7 breast)	growth (HCT-116 colon)	growth (HCC-2998 colon)	growth (KM12 colon)
COc1ccc(-c2nn(-c3cccc(Cl)c3)cc2-c2cc(-c3ccccc3)[nH]c(=O)c2C#N)cc1	27.6%	3.07% (active)	81.5%	67.7%	52.9%	15.6%	49.9%	69.8%
CCOC(=O)c1sc2ncnc(Nc3ccc4c(cnn4C(=O)Nc4ccccc4)c3)c2c1C	51.5%	48.9%	54.2%	50%	55.8%	34.4%	98.4%	65.5%
C[C@@H](O)[C@H]1C(=O)N2C(C(=O)O)=C(SC3CN[C@H](C(=O)N(C)C)C3)[C@H](C)[C@H]12 (stereo partly specified)	98.2%	105%	101%	99.4%	101%	104%	106%	108%
CCCCCOC(=O)Nc1nc(=O)n(C2O[C@H](C)[C@@H](O)[C@H]2O)cc1F (stereo partly specified)	102%	102%	98.4%	99.1%	99.8%	101%	101%	103%
CCOC(=O)c1cc(C(=O)c2ccc(F)cc2F)n2ccccc12	76.3%	88.5%	106%	94.5%	94.1%	92.5%	101%	96.1%
Nc1ccccc1NC(=O)c1ccc(CCCC(=O)Nc2ccc(C3CC3N)cc2)cc1 (stereo unspecified)	7.85% (active)	47.4%	18%	14.9%	17.7%	8.68% (active)	19.5%	45.2%
CC(=O)N[C@H](C(=O)N[C@@H](CCCNC(=N)N)C(=O)N[C@@H](CCCCN)C(=O)N[C@@H](CCCNC(=N)N)C(=O)N[C@]1(C)CCC/C=C\CCC[C@@](C)(C(=O)N[C@@H](CC(C)C)C(=O)N[C@@H](CC(C)C)C(=O)N[C@@H](CCC(N)=O)C(=O)N[C@@H](CCC(=O)O)C(=O)N[C@@H](CCCNC(=N)N)C(=O)N[C@@H](CCC(=O)O)C(=O)N[C@@H](CC(C)C)C(=O)N[C@H](C(=O)N[C@@H](CCC(=O)O)C(N)=O)C(C)C)NC(=O)[C@H](CCCNC(=N)N)NC(=O)[C@H](CC(C)C)NC1=O)C(C)C	92.4%	102%	110%	113%	102%	105%	109%	105%
C[C@@H](O)[C@H]1C(=O)N2C(C(=O)O)=C(SCCN=CN)C[C@H]12	-6.42% (active)	18.9%	-9.18% (active)	-0.331% (active)	-6.51% (active)	-24.8% (active)	0.878% (active)	9.33% (active)
CCOC(=O)c1cc(C(=O)c2ccc(OC)c(OC)c2)n2ccncc12	78.8%	84.5%	104%	100%	79.6%	93.3%	101%	101%
Clc1nc2ccccc2cc1Cn1nnc(Cc2ccccc2)n1	26.1%	38.9%	65.3%	86.6%	45.8%	35.1%	81.3%	66.3%
c1cnc2[nH]cc(-c3nc(-c4ccsc4)cs3)c2c1	66.1%	96.1%	98.3%	111%	57.7%	89.9%	115%	88.9%
Cc1cc(Cl)ccc1Nc1nc(C(F)(F)F)ccc1C(=O)N/N=C/c1cccc(O)c1	39.8%	9.22% (active)	56%	27.8%	29.9%	17.6%	31.9%	41.8%
CCc1ccc(-c2ccc(-n3nc(C)c4c(N)nc(Cc5ccccc5)nc43)cc2)cc1	49.7%	72%	82.7%	77.8%	58.1%	59.1%	23.7%	53.5%
Cc1ccc(N=Nc2ccccc2)cc1	88.2%	90%	101%	102%	98.3%	78.4%	103%	93.8%
CC(=O)N[C@H](C(=O)N[C@@H](CCCNC(=N)N)C(=O)N[C@@H](CCCCN)C(=O)N[C@@H](CCCNC(=N)N)C(=O)NC(C(=O)N[C@@H](CC(C)C)C(=O)N[C@@H](CCCNC(=N)N)C(=O)N[C@@]1(C)CCC/C=C\CCC[C@@](C)(C(=O)N[C@@H](CCCNC(=N)N)C(=O)N[C@@H](CCC(=O)O)C(=O)N[C@@H](CC(C)C)C(=O)N[C@H](C(=O)N[C@@H](CCC(=O)O)C(N)=O)C(C)C)NC(=O)[C@H](CCC(N)=O)NC(=O)[C@H](CC(C)C)NC(=O)[C@H](CC(C)C)NC1=O)[C@@H](C)O)C(C)C (stereo partly specified)	-53.4% (active)	-79.7% (active)	-12.1% (active)	22.4%	-79.8% (active)	18.9%	51.3%	-40.8% (active)
CC(=O)Nc1ccc2c(c1)C(=O)c1cccc(C(=O)O)c1-2	99.3%	117%	102%	99.8%	105%	105%	102%	120%
COc1ccc(/C(=N\N)C(=O)c2ccccc2)cc1 (tested in a mixture with another compound)	83.7%	108%	92.7%	107%	92.4%	103%	98.1%	102%
COc1cc(/C=C/c2cc(/C=C/c3ccc(O)c(OC)c3)nc(N)n2)ccc1O	1.57% (active)	-24.4% (active)	-8.12% (active)	1.86% (active)	7.59% (active)	0.331% (active)	0.932% (active)	-29.3% (active)
COc1ccc(Nc2cnc3cc(NS(=O)(=O)c4ccc(C)cc4)ccc3n2)cc1	94.4%	98.1%	4.57% (active)	59.9%	61.6%	79.6%	93.6%	71.3%
O=C(Nc1ccccc1)Nc1ncnc2c1ncn2-c1ccccc1	51.3%	89.4%	84.8%	94%	78.9%	29.2%	92.6%	87.4%
CNC(=O)c1cn(C2CC2)c2cc(N3CCN(C(=O)c4cc(OC)c(OC)c(OC)c4)CC3)c(F)cc2c1=O	79%	112%	108%	103%	94.3%	103%	113%	102%
CCN(CCCNc1cc2c(c(N)c1S(=O)(=O)O)C(=O)c1ccccc1C2=O)c1ccccc1	93.1%	89.2%	106%	113%	107%	90%	108%	107%
CCCc1cn(CC(=O)Nc2nc3ccccc3s2)nn1	102%	103%	105%	99.9%	100%	101%	116%	109%
COc1ccc2cc(-c3nc4ccccc4s3)c(Cl)nc2c1OC	91.2%	114%	110%	93.8%	92.9%	108%	105%	101%
COc1ccc(-c2csc(NC(=O)c3ccc(Cc4n[nH]c(=O)c5cccnc45)cc3)n2)cc1	68.8%	-17.8% (active)	98.8%	95.2%	77.4%	91.9%	90.1%	98.5%
COc1cc(NC(=O)Nc2cnc(Nc3ccc(N4CCOCC4)cc3)nc2Oc2cccc(OC)c2)cc(OC)c1	49.6%	28.8%	51.6%	72.6%	50.6%	32.4%	45.4%	53.3%
Cc1c(O)c(=O)ccn1C1CCC(CC2CCC(n3ccc(=O)c(O)c3C)CC2)CC1 (stereo unspecified)	32.3%	31.5%	33.3%	43.1%	15.9%	28.4%	55.6%	46.5%
